From PubChem BioAssay AID602393 (Broad Institute, 2012) come the findings set out here.

Structures are written as SMILES. In all, about 350,000 compounds went through this assay and about 7,000 (2%) were called active. This excerpt belongs to a sample that is enriched for actives. Unmarked numbers belong to inactive results. Rule as the data show it: active = activation above about 40%; inconclusive = no clear call, values can overlap the other calls; inactive = below that.

This test in a line: raisers of Bmi1 knock-in reporter signal – mouse ES cells, Bmi1 luciferase knock-in, single point, esBAF inhibitor project, primary screen (AID 602393).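 Also: 0% = median of the plate's neutral control wells and 100% = double that signal; a rise in the Bmi1 reporter signal indicates esBAF inhibition.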 To be noted: 24 h, at 12.5 µM, stronger effect = higher value, 100% = twice the neutral-well signal.
In the case of `CCC(=O)Nc1ccc2c(c1)C(=O)N(C)C[C@@H](OC)[C@@H](C)CN(Cc1ccccc1OC)[C@H](C)CO2`, the reporter increase is -3.34%.

In the case of `CCN(CC)S(=O)(=O)c1ccc(-c2cn3ccc(C)cc3n2)cc1`, the reporter increase is 42.3% (active).

Consider `CN(C)S(=O)(=O)c1ccc2oc(SCC(=O)Nc3ccccc3F)nc2c1`, for which the reporter increase was 56% (active).

Consider `COc1ccc(Nc2ncnc3sc(C)cc23)cc1`, for which the reporter increase was 66.1% (active). Under `CSc1ccccc1NC(=O)c1cc(Cl)sc1Cl` stands -9.78%; under `CCOC(=O)CN1C(=O)C(=O)c2cc(C)ccc21`, -5.46%; under `COc1cccc(C(=O)Nc2nnc(S(=O)(=O)N(C)c3ccccc3)s2)c1`, 3.61%. On to `C[C@@H]1CN([C@@H](C)CO)C(=O)Cc2cc(NC(=O)C3CCCCC3)ccc2O[C@H]1CN(C)C(=O)Nc1ccccc1`, for which the reporter increase was 0.449%. Under `Cc1ccccc1S(=O)(=O)NCC[C@@H]1CC[C@@H](NS(=O)(=O)c2ccccc2C)[C@@H](CO)O1` stands 2.87%; under `COCC(=O)Nc1ccc2c(c1)[C@H]1C[C@H](CC(=O)NCc3ccccn3)O[C@H](CO)[C@H]1O2`, 0.452%. As for `O=C(CSc1nc2ccccc2o1)N/N=C/c1ccccc1C(=O)O`, the reporter increase is 28.5%. Consider `NS(=O)(=O)c1ccc(CCNC(=O)c2ccc(Cl)cc2[N+](=O)[O-])cc1`, for which the reporter increase is 0.338%. On to `O=C(NCCc1ccc(F)cc1)c1ccc2nccnc2c1`, for which the reporter increase was -17.6%.

On to `C[C@@H]1CN([C@@H](C)CO)C(=O)c2cc(NC(=O)c3ccncc3)ccc2O[C@@H]1CN(C)S(C)(=O)=O`, for which the reporter increase was 0.579%. As for `Cc1nn(C(=O)c2ccoc2C)c(N)c1-c1ccccc1`, the figure is 78.5% (active); as for `COc1cccc(C(=O)Nc2ccc3c(c2)C(=O)N(C)[C@@H]2CC[C@H](CC(=O)NCCCN4CCOCC4)O[C@H]2CO3)c1`, 6.81%. As for `COc1ccc(/C=N/Nc2ccccc2C(=O)O)cc1`, the figure is -28.7%. Under `CN1c2ccc(Br)cc2[C@H]2[C@H](CCN2S(=O)(=O)c2ccccc2)[C@@H]1CO` stands 1.11%.

For the compound `CC(C)C(=O)Nc1c(C(=O)c2ccc(F)cc2)oc2ccccc12`, the reporter increase was -8.19%. With `COCCNC(=O)[C@@H]1[C@@H](CO)[C@@H]2Cn3c(ccc(-c4ccccc4F)c3=O)[C@@H]2N1C(=O)C1CC1`, the reporter increase was 2.48%. Under `Cc1nc2ccccc2c(=O)n1NC(=O)c1ccc(Cl)c([N+](=O)[O-])c1` stands 3.65%; under `COc1ccc(C(=O)Nc2ccc3c(c2)OCO3)cc1OC`, 53.2% (active); under `CCOC(=O)c1cn(CC(=O)Nc2ccc(C(C)C)cc2)nn1`, -4.55%. As for `Cc1cccc(NC(=O)Cc2ccc(Br)cc2)n1`, the figure is 44.9% (active); as for `C[C@H](CO)N1C[C@H](C)[C@H](CN(C)Cc2ccncc2)Oc2ccc(N(C)C)cc2C1=O`, -1.91%. Turning to `CO[C@H]1CN(C)C(=O)c2cc(NC(C)=O)ccc2OC[C@H](C)N(C(=O)C2CC2)C[C@H]1C`, the reporter increase is -2.16%. Under `Cn1nc(-c2ccccc2)c2cc([N+](=O)[O-])ccc21` stands -3.5%; under `CCC(=O)N(C)C[C@H]1Oc2ncc(-c3ccccc3OC)cc2C(=O)N([C@H](C)CO)C[C@H]1C`, 2.4%. As for `CO[C@@H]1CN(C)C(=O)c2cc(NC(=O)c3ccc4c(c3)OCO4)ccc2OC[C@H](C)N(CCC(F)(F)F)C[C@H]1C`, the figure is 1.54%; as for `COCc1cccc(-c2csc(C(O)c3ccc(F)cc3)n2)c1` (centres undefined), 49.8% (active); as for `Cc1ccc(CNC(=O)C(=O)c2cn(CC(=O)N3CCOCC3)c3ccccc23)cc1`, 20.4%. As to `Cn1c(=O)n(C)c2cc(C(=O)Nc3ccc(Br)cc3)ccc21`, the reporter increase is 6.69%. As for `CCOc1cccc(C(=O)Nc2nnc(-c3cccs3)s2)c1`, the figure is 50% (active). As for `COc1cc(NC(=O)COC(=O)c2ccc([N+](=O)[O-])s2)cc(OC)c1OC`, the figure is -3.17%; as for `CC1CCN(Cc2nc3c(c(=O)n(C)c(=O)n3C)n2CCc2ccccc2)CC1`, -5.75%; as for `O=C(c1ccco1)N1CCN(C(=S)Nc2cc(F)cc(F)c2)CC1`, 7.97%. As for `O=C(NCC[C@@H]1CC[C@@H](NC(=O)Nc2cc(F)ccc2F)[C@H](CO)O1)Nc1ccc(Cl)cc1`, the figure is 38.7%.

`Cc1ccc(-n2ncc3c(Nc4cccc(C(=O)O)c4)ncnc32)cc1`: the reporter increase is 57.1% (active).

For the compound `COc1ccc(CCNC(=O)c2c(C)nn(-c3ccccc3)c2Cl)cc1`, the reporter increase was -5.69%. As for `COc1ccccc1S(=O)(=O)N[C@@H]1C=C[C@H](CC(=O)N2CCOCC2)O[C@@H]1CO`, the figure is -2.3%.

Take `CC(=O)c1cc(C#N)c(SCC(=O)Nc2nccs2)nc1C`: the reporter increase was 64.7% (active). For `Cc1noc(C)c1CCC(=O)O`, the reporter increase was -5.69%. Under `O=C(Cc1ccccn1)c1ccc(O)cc1O` stands 7.66%. As for `COc1cc(NC(=O)CN(C)S(=O)(=O)c2ccc3nc(C)sc3c2)cc(OC)c1`, the figure is -1.66%. As for `COCC#Cc1cnc2c(c1)C(=O)N([C@@H](C)CO)C[C@@H](C)[C@H](CN(C)C(=O)c1cnccn1)O2`, the figure is 3.45%; as for `CSc1ccccc1-c1nnc(-c2ccc(Cl)cc2)o1`, 67.2% (active). As for `CCC(=O)Nc1ccc2c(c1)OC[C@@H](C)N(CC1CC1)C[C@H](C)[C@H](OC)CN(C)C2=O`, the reporter increase is 2.9%. Under `COc1cccc(N(CC(=O)Nc2cccc(F)c2)S(C)(=O)=O)c1` stands -2.9%; under `CN1C(=O)c2cc(NC(=O)C3CCCCC3)ccc2OC[C@H]2O[C@@H](CC(=O)NC3CCCC3)CC[C@@H]21`, 0.376%. For `Cc1cccc(CN(C)C[C@@H]2OCc3cn(nn3)CCCC(=O)N([C@@H](C)CO)C[C@H]2C)c1`, the reporter increase is -0.643%. Under `C[C@@H]1CCCCO[C@H](CN(C)C(=O)Cc2ccccc2)[C@H](C)CN([C@H](C)CO)C(=O)c2cc(NS(=O)(=O)c3cn(C)cn3)ccc2O1` stands 5.86%; under `C/C(=N\Nc1nncc2ccccc12)c1ccc(Cl)c([N+](=O)[O-])c1`, 50.9% (active).

`O=C(CCCOc1ccccc1)NNC(=O)c1ccc(Cl)cc1`: the reporter increase is -5.87%. As for `CC(=O)N1[C@H](CO)[C@H](c2ccc(-c3ccccc3)cc2)[C@H]1CNC(=O)C1CC1`, the reporter increase is 2.48%. `Cn1cnc(S(=O)(=O)N2C[C@H](O)COC[C@@H]3O[C@H](CC(=O)NC4Cc5ccccc5C4)CC[C@H]32)c1`: the reporter increase was 1.23%. Under `C/C(CC1CC(C)(C)OC1=O)=N/Nc1nc(-c2ccccc2)cs1` (centres undefined) stands 46.1% (active); under `O=C(C[C@H]1CC[C@@H](NC(=O)Cc2ccccn2)[C@H](CO)O1)NCCc1ccccc1`, 3.63%. Under `C[C@H]1CN([C@@H](C)CO)C(=O)Cc2cc(NC(=O)Nc3cccc4ccccc34)ccc2O[C@@H]1CN(C)C` stands -2.18%. As for `CC(=O)Nc1ccc(S(=O)(=O)N(C)CC(=O)NCCC2=CCCCC2)cc1`, the figure is -5.82%; as for `CC(C)(C)OC(=O)N1CCC(C(=O)Nc2cccc(C(=O)NCCc3ccccc3)c2)CC1`, 24.1%; as for `Cc1ccc(-c2noc(C3CCCN(C(=O)c4cccc(Cl)c4)C3)n2)o1` (centres undefined), 46.6% (active).

On to `COc1cccc(C(=O)Nc2ccc3nc4n(c(=O)c3c2)CCCCC4)c1`, for which the reporter increase is 38.2%.

For the compound `CC1(C(=O)Nc2cccc(Oc3ccccc3)c2)CCN1Cc1ccccc1Cl` (centres undefined), the reporter increase is -0.493%. As for `C[C@@H]1CN([C@H](C)CO)S(=O)(=O)c2ccc(-c3cncnc3)cc2O[C@@H]1CN(C)Cc1ccccn1`, the figure is -3.4%; as for `Cc1ccc(OCC(=O)Nc2ccc(N3CCN(C(=O)c4ccco4)CC3)cc2)c(C)c1`, 0.555%; as for `O=C(CN1CCN(c2ccccc2F)CC1)c1ccc2c(c1)OCO2`, 14.1%. Under `Cc1ccc(NC(=O)c2ccco2)cc1` stands 58.7% (active); under `CCC(=O)Nc1ccc2c(c1)OC[C@@H](C)N(Cc1ccccc1OC)C[C@H](C)[C@H](OC)CN(C)C2=O`, -1.32%. As for `O=C(COC(=O)c1ccc2c(c1)OCCO2)NCc1ccccc1Cl`, the figure is -1.54%.

Turning to `Cc1ccc2[nH]c(=O)c(COC(=O)c3ccccn3)cc2c1`, the reporter increase was -2.11%.

Turning to `O=C(CN1CCOCC1)N[C@@H]1CC[C@@H](CCn2cc(C3CCCCC3)nn2)O[C@@H]1CO`, the reporter increase was -5.48%. As for `C[C@@H]1CN([C@H](C)CO)C(=O)c2cccc(NS(=O)(=O)c3ccc(F)cc3)c2O[C@@H]1CN(C)S(=O)(=O)c1ccc(Cl)cc1`, the figure is 0.559%; as for `Cc1noc(C)c1S(=O)(=O)Nc1ccc2c(c1)C(=O)N([C@H](C)CO)C[C@@H](C)[C@@H](CN(C)S(=O)(=O)c1ccc(Cl)cc1)O2`, 6.53%.

`CCCC(=O)Nc1ccc2c(c1)C(=O)N(C)C[C@@H](OC)[C@@H](C)CN(C(=O)CC)[C@H](C)CO2`: the reporter increase is -1.94%. Under `O=C(N/N=C/c1cccc(Br)c1)c1ccc(N2CCCC2=O)cc1` stands 7.79%; under `Nc1ccc(N=Nc2ccccc2Cl)c(N)n1`, 76% (active); under `O=C(C[C@@H]1C[C@@H]2c3cc(NS(=O)(=O)c4ccc(F)cc4)ccc3O[C@@H]2[C@H](CO)O1)N1CCCCC1`, -3.2%. Under `C[C@H](CO)N1C[C@H](C)[C@@H](CN(C)S(=O)(=O)c2ccc(F)cc2)OCCCC[C@H](C)Oc2ccc(NC(=O)CCCN(C)C)cc2C1=O` stands -3.29%; under `C[C@@H]1CN([C@H](C)CO)C(=O)c2cc(-c3ccccc3F)cnc2O[C@H]1CN(C)C(=O)NC1CCCCC1`, -2.88%.
